Active and inactive are the calls of the source.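 Rule for the calls: active = high combined rank on largest and smallest cell-count-weighted shift across three tests, rank score above 45, floors 50 and 25 (some results past the limit were not filed as active); inactive = the rest.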
Experiment: LNCaP granularity increase inducers, single-point recheck – cell-based, side scatter shift, flow cytometry, confirmation (AID 1069);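 note: LNCaP human prostate cancer cells in low-serum medium with charcoal-stripped FBS; percent of cells with raised granularity gated so DMSO controls show 10%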
Details: LNCaP differentiation, 4 d, stronger effect = higher value

Structure (SMILES)	side scatter shift (at 100 µM)	side scatter shift (side scatter shift, at 10 µM)
CCc1ccc(-c2nc(CN3CCC(C(=O)NCc4ccco4)CC3)c(C)o2)cc1	20% (inactive)	16.5%
COc1ccc(N2CCN(CCCNC(=O)C3(S(=O)(=O)c4ccc(Cl)cc4)CC3)CC2)cc1	26.9% (inactive)	2.45%
Cc1ccccc1-c1nc(CN2CCC(C(=O)NCCCN3CCCC3)CC2)c(C)o1	40% (inactive)	19.4%
Cc1onc(-c2ccccc2Cl)c1C(=O)N(C)C1CCCCC1	16% (inactive)	5.1%
O=C(NCCc1c[nH]c2ccccc12)C(F)(F)C(F)F	9% (inactive)	5.05%
CCC(C)NC(=O)c1cn(C)c(=O)c2cc(OC)c(OC)cc12 (stereo not drawn)	25.6% (inactive)	5.2%
COc1ccc(N2CCN(CCCNC(=O)CC3Oc4ccc(C)cc4NC3=O)CC2)cc1 (stereo not drawn)	50% (active)	9.05%
COc1ccc(-c2cc3c(=O)n(CC(=O)NC4CCN(Cc5ccccc5)CC4)ncn3n2)cc1	36.1% (inactive)	5.5%
O=C(Cn1cc2c(n1)CCCC2)NCCCN1CCN(c2ccccc2F)CC1	56.4% (active)	4.95%
Cc1oc(-c2ccccc2F)nc1CN1CCC(C(=O)NCc2cccnc2)CC1	8.3% (inactive)	3.9%
Cc1ccc(C(=O)/C=C/Nc2cccc(O)c2)cc1	35.3% (inactive)	4.85%
Cc1oc(-c2ccc(Cl)cc2)nc1CN1CCCC(C(=O)NCCCN2CCOCC2)C1 (stereo not drawn)	42.9% (inactive)	16.6%
Cc1ccc(CN2CCSc3ccc(C(=O)N4CCN(c5ncccn5)CC4)cc32)cc1	18.6% (inactive)	7.2%
CCOC(=O)Cn1nc(-c2ccc(Cl)cc2)cc1N	11.4% (inactive)	4.7%
CCc1cc(C)cc(OCCNC(=O)c2ncn[nH]2)c1	3.5% (inactive)	0%
CCOc1cccc2cc(-c3cn4cc(C)ccc4n3)c(=O)oc12	43.1% (active)	2.1%
CN1CCN(CC(=O)Nc2ccc(Cl)cc2Cl)CC1	23.1% (inactive)	6.1%
O=C(NCCCN1CCN(c2ccccc2F)CC1)C1CCN(S(=O)(=O)c2cccs2)CC1	22.7% (inactive)	3.7%
COC(=O)CN1CCN(C(=O)c2ccc(F)cc2)c2ccccc2C1	12.5% (inactive)	3.1%
N=c1n(CCO)c2ccccc2n1CCOc1ccc(Cl)cc1Cl	22.2% (inactive)	8.75%

Structure (SMILES)	side scatter shift (at 100 µM)	side scatter shift (side scatter shift, at 10 µM)
COc1ccc(-c2oc3ncn(CCN4CCOCC4)c(=N)c3c2-c2ccc(OC)cc2)cc1	42.3% (inactive)	19.7%
O=c1cc(N2CCN(c3ccc(F)cc3)CC2)[nH]c(=O)n1C1CCCCC1	16.8% (inactive)	5.4%
COc1ccc(-n2nnnc2SCC(=O)c2ccc(O)c(O)c2)cc1	0% (inactive)	2.75%
O=C(CSc1nc2sc3c(c2c(=O)n1-c1ccccc1)CCCC3)NCc1ccco1	24% (inactive)	4.3%
Cn1nc(-c2ccc(Cl)cc2)c2cc(C(=O)NCCCN3CCCC3)sc21	31.6% (active)	66.5%
Cc1ccccc1-c1nc(CN2CCC(C(=O)NCc3cccnc3)CC2)c(C)o1	36.9% (inactive)	1.35%
Cc1oc(-c2ccc(Cl)cc2)nc1CN1CCC(C(=O)NCCCN2CCCC2=O)CC1	11.8% (inactive)	1.8%
Cc1oc(-c2ccc(Cl)cc2)nc1CN1CCCC(C(=O)NCc2ccco2)C1 (stereo not drawn)	22.2% (inactive)	12.7%
CCOC(=O)c1c(C)[nH]c(C(=O)COC(=O)C2CC2C)c1C (stereo not drawn)	24.3% (active)	44.6%
COc1ccc(CCNC(=O)C2CCN(Cc3nc(-c4ccccc4F)oc3C)CC2)cc1OC	9% (inactive)	8.85%
CCN(CCNC(=O)C1CCN(Cc2nc(-c3ccc(Cl)cc3)oc2C)CC1)c1ccccc1	25% (inactive)	26.4%
COc1ccc(Cc2noc(-c3ccc(C)cc3)n2)cc1	21.4% (inactive)	10.1%
CS(=O)(=O)c1nc(-c2cccs2)cc(C(F)(F)F)n1	52.8% (inactive)	15.6%
Cc1ccc(-n2c(SCC(=O)Nc3nccs3)nc3c(c2=O)SCC3)cc1	16.9% (inactive)	9.7%
COc1ccc(-n2cc(-c3ccccc3)c3c(N4CCN(CCO)CC4)ncnc32)cc1	33.3% (inactive)	9.55%
CC(=O)Nc1cc(C(=O)N2CCOCC2)ccc1S(=O)(=O)c1ccc(C)cc1	11.4% (inactive)	2.95%
COc1ccc(N2CCN(CCCNC(=O)CCCn3c(=O)[nH]c4ccsc4c3=O)CC2)cc1	7.7% (inactive)	20.6%
COc1ccc(N2CCN(CCCNC(=O)CN3CCN(Cc4ccccc4C)C3=O)CC2)cc1	15.8% (inactive)	16.6%
Cc1cc(=O)n2nc(N3CCCC(C(=O)NCCCN4CCc5ccccc5C4)C3)sc2n1 (stereo not drawn)	17.4% (inactive)	9.3%

— PubChem BioAssay AID1069 (NMMLSC, 2008)
